Experimental data as given in PubChem BioAssay AID2314 (National Center for Advancing Translational Sciences (NCATS), 2010).
In all, about 300,000 compounds went through this assay and about 37,000 (12%) were called active. What follows is part of a selection rich in actives, with near analogues and random picks from the rest. A number with no mark means an inactive call. Cut-off read from the data, not from the text of the source: active = max response mostly above about 13% (no sharp cut-off); inactive = mostly below about 14%.

Assay: Cycloheximide Counterscreen for Small Molecule Inhibitors of Shiga Toxin; note: read at 38.3 µM for the half of the compounds with a filed dose; 0% is about no effect
Conditions: cell reporter, cycloheximide protein synthesis inhibition counterscreen; stronger effect = higher value

Row | SMILES | max response
1 | COc1ccc(C(=O)NCc2cn3ccccc3n2)cc1 | -1.44%
2 | O=C1CCC(C(=O)N2CCCCO2)CN1Cc1cccc(C(F)(F)F)c1 (stereo unspecified) | 30% (active)
3 | O=S(=O)(N/N=C\c1cccn1-c1ccccc1)c1ccc2ccccc2c1 | -3.05%
4 | COc1ccc(-c2nc3n(c(=O)c2C#N)CCS3)c(OC)c1 | -3.87%
5 | CC(C)(C)C1CCC(=NNC(=O)c2ccc(Br)o2)CC1 (stereo unspecified) | 35.2% (active)
6 | O=C(CSc1nc2ccccc2o1)N/N=C/c1ccccc1C(=O)O | 13.7% (active)
7 | COc1cc(NC(=O)NCC2CCN(Cc3ccc(C)cc3)CC2)cc(OC)c1OC | -2.97%
8 | Cc1oc2nc(SCC(=O)Nc3ccc(S(N)(=O)=O)cc3)nc(NC(=O)c3ccccc3)c2c1C | -2.02%
9 | C/C(=C\C(=O)c1ccc(Br)cc1)N1CCCCC1 | -3.58%
10 | O=C(COC(=O)c1c2c(nc3ccccc13)/C(=C\c1cccs1)CCC2)Nc1ccccc1Cl | 10.2%
11 | COCCCNC(=S)NC(=O)c1ccccc1 | 36.8% (active)
12 | CNC(=S)N1N=C(c2ccccc2)CC1c1ccc(Br)cc1 (stereo unspecified) | 12.1%
13 | Cc1ccc2c(c1)N(CC(=O)NCCCN1CCCCC1)C(=O)c1cccnc1O2 | 1.05%
14 | Cc1cc(=O)[nH]c(N/N=C/c2c(C)nn(-c3ccccc3Cl)c2Cl)n1 | 10.2% (active)
15 | CC(NC(=O)c1ccco1)c1ccc2c(c1)OCO2 (stereo unspecified) | -2.24%
16 | CCN(C(=O)c1ccc(Br)cc1)c1ccccc1 | -3.18%
17 | O=C(c1cn2ccccc2n1)N1CCc2c([nH]c3ccccc23)C1c1ccccn1 (stereo unspecified) | 3.01%
18 | CCc1ccc2ncc(C(=O)c3ccccc3)c(N3CCOCC3)c2c1 | 2.65%
19 | CCOc1ccccc1NC(=O)Cn1ncc2ccc([N+](=O)[O-])cc21 | 8.74%
20 | Cc1ccc(-n2nc3cc(C)c(NC(=O)c4cccnc4)cc3n2)cc1 | 15.8% (active)
21 | Cc1ccc(C(=O)CSc2nnc(Cn3nnc4ccccc43)n2C)cc1 | -0.925%
22 | CCN(CC)c1ccc(/C=N/Nc2nc(C)cc(=O)[nH]2)cc1 | 1.51%
23 | CCOC(=O)c1nnn(-c2nonc2-n2cccc2)c1CN1CCC(C(=O)OCC)CC1 | -2.67%
24 | O=C1CCc2cc(S(=O)(=O)N3CCC(C(=O)NCc4ccccc4Cl)CC3)ccc2N1 | 5.54%
25 | COc1ccc(/C=C2\SC(=S)N(CCC(=O)Nc3ccccn3)C2=O)cc1OC | -7.17%
26 | O=C(Oc1ccc(C(=S)N2CCOCC2)cc1)c1ccc(F)cc1 | -3.82%

Row | SMILES | max response
27 | O=C(Nc1cccnc1)c1noc2c1CCCCC2 | 32.5% (active)
28 | COc1ccc(C(=O)C[n+]2ccc(C)cc2)cc1 | 0.721%
29 | CN(CCO)S(=O)(=O)c1ccc2c(c1)C(=O)c1cc(S(=O)(=O)N(C)CCO)ccc1-2 | -1.96%
30 | CC(=O)Nc1ccc(OCC(=O)NCc2ccc(C)cc2)cc1 | 7.82%
31 | Cc1ccc(C2=C/C(=C\c3cccnc3)C(=O)O2)cc1 | -1.01%
32 | COC(=O)c1c(NC(=O)C2CC(C)=C(C)CC2C(=O)O)sc2c1CCCCC2 (stereo unspecified) | -1.42%
33 | O=C1Nc2cc(Cl)c(Cl)cc2N(O)N1c1ccccc1Cl | 4.44%
34 | Cc1c(NC(=O)c2coc(=O)c(Br)c2)c(=O)n(-c2ccccc2)n1C | 10.1%
35 | CN(c1ccc(O)cc1)c1nc(-c2cccnc2)cs1 | 56.1% (active)
36 | Cc1ccc(C(=O)Nc2cccc3ncccc23)cc1[N+](=O)[O-] | 9.95%
37 | COc1ccc(-c2cc(C(=O)NC(Cc3c[nH]c4ccccc34)C(=O)O)c(C)o2)cc1OC (stereo unspecified) | 32.9% (active)
38 | Cc1noc(C)c1S(=O)(=O)Nc1cc(C(F)(F)F)ccc1N1CCOCC1 | 1.06%
39 | C/C(=N\NC(=O)c1ccc2ccccc2c1)c1cccnc1 | 34.4% (active)
40 | COc1cccc(CN(C)CC2CCCN(CCc3ccc(Cl)cc3)C2)c1OC (stereo unspecified) | -1.16%
41 | Cc1ccc(C)c(C(=O)N2CCC(n3nccc3NC(=O)C3CC3)CC2)c1 | -2.23%
42 | CN(C)CCn1c(=S)[nH]c2ccc(Cl)cc2c1=O | -5.79%
43 | CC(C)c1nnc(NC(=O)C2CC(=O)N(CCc3ccc(F)cc3)C2)s1 (stereo unspecified) | -6.02%
44 | COc1ccc(CCNc2nc(C)cc(C)n2)cc1OC | -4.51%
45 | CCOC(=O)c1c(C)[nH]c(C(=O)NCc2ccccc2OC)c1C | 17% (active)
46 | COc1ccccc1C(=O)CSc1cccc[n+]1[O-] | 9.7%
47 | O=C(CSc1nc(-c2ccccc2)cs1)Nc1cccc([N+](=O)[O-])c1 | 39.4% (active)
48 | O=C(CCl)NNc1cccc(Cl)n1 | 26.1% (active)
49 | COc1cc(CCC(=O)OCC(=O)Nc2cccc(S(N)(=O)=O)c2)cc(OC)c1OC | -3.66%
50 | COc1ccc(CNc2nnnn2C)cc1 | -1.69%
51 | O=C(CSc1nnc(Nc2ccccc2)s1)Nc1cccnc1Cl | 2.36%
52 | CCn1c(/C=N/NC(=O)c2ccc(OC)cc2)nc2ccccc21 | -2.39%

Row | SMILES | max response
53 | Cc1cc2c(c(=O)n1Cc1ccccc1)C1O[C@](CCCCN3C(=O)c4ccccc4C3=O)(Cc3ccccc31)O2 | -2.41%
54 | O=C(NCCSCc1ccccc1)c1ccc(Cl)c(S(=O)(=O)N2CCOCC2)c1 | -2.82%
55 | O=C(Nc1cccc(Cl)c1)C1CCCN(c2cnccn2)C1 (stereo unspecified) | 5.49%
56 | COc1ccc(C(=O)COC(=O)COc2ccc(C)c(C)c2)cc1 | -1.99%
57 | O=C(c1ccccc1)c1ccc(OCC(O)CN2CCCC2)cc1 (stereo unspecified) | 5.75%
58 | COC(=O)c1ccc(NC(=O)c2ccccc2NS(=O)(=O)c2ccccc2)cc1 | 7.47%
59 | Cc1cc(C(F)F)nn1CC(=O)NC1CCCCCC1 | 6.8%
60 | CC(OC(=O)c1ccccc1N1C(=O)C2C3CCC(C3)C2C1=O)C(=O)c1ccccc1 (stereo unspecified) | -0.595%
61 | COc1ccc(C(C)C)cc1S(=O)(=O)Nc1ncn[nH]1 | -4.29%
62 | Cc1ccc(-c2c3c(=O)n(C)c(=O)n(C)c3cn2-n2cnnc2)cc1 | 0.742%
63 | O=C(Nc1cc(C(F)(F)F)ccc1Cl)c1cc(C2CC2)on1 | -4.3%
64 | CC(C)c1ccc(-c2nn[nH]n2)cc1 | 23% (active)
65 | Cc1ccc(NC(=O)CC(=O)Nc2ccc(C)cc2)cc1 | -2.02%
66 | Cc1cc(C(F)(F)F)n2ncc(-c3ccccc3)c2n1 | 6.21%
67 | CCOC(=O)C1C/C(=C\C(C)=O)c2cccc(C(F)(F)F)c2O1 (stereo unspecified) | -2.62%
68 | O=C(Nc1ccc(C(=O)O)cc1)/C(=C\c1ccccc1)NC(=O)c1ccc(Br)cc1 | -2.74%
69 | O=C(COc1cccc2ccccc12)Nc1cc(S(=O)(=O)N2CCOCC2)ccc1N1CCOCC1 | 7.56%
70 | Cc1c(C(N)=O)sc2ncn(CCOc3ccccc3)c(=O)c12 | 17.6% (active)
71 | Cc1cc(-c2ccc(/C=N/n3cnnc3)o2)c([N+](=O)[O-])cc1C | 12.6%
72 | NC(=O)N1CCc2ccccc21 | -6.54%
73 | CCC(C(=O)OCC(=O)Nc1c(Cl)cc(Cl)cc1Cl)c1ccccc1 (stereo unspecified) | 1.18%
74 | CCOc1ccc(CN2CCC(n3nccc3NC(=O)C3CC3)CC2)cc1CO | -1.74%
75 | COc1ccc(C2(CNC(=O)C(c3ccccc3)c3ccccc3)CCOCC2)cc1OC | 4.44%
76 | COC(=O)c1ccccc1NS(=O)(=O)c1ccc2[nH]c(=O)[nH]c2c1 | -1.95%
77 | O=C(CN1CCN(S(=O)(=O)c2ccc(F)cc2)CC1)NC1CC1 | 1.9%
78 | O=C(CCCO)N/N=C/c1cc(Br)ccc1O | -2.8%

Row | SMILES | max response
79 | O=C(Nc1ccc(Br)cc1F)C1CC(=O)N(C2CCCCC2)C1 (stereo unspecified) | -2.46%
80 | COc1ccc(Cl)cc1NC(=O)CCS(=O)(=O)c1ccc(Br)cc1 | -3.81%
81 | CC(C)(C)c1ccc(C(=O)NCCn2c(N)c(C#N)c3nc4ccccc4nc32)cc1 | -4.74%
82 | CN(C)c1ccc(CNC2C3CC4CC(C3)CC2C4)cc1 (stereo unspecified) | -2.32%
83 | CSCCNCc1cn(-c2ccc(F)cc2F)nc1-c1ccccc1C | -0.8%
84 | Nc1nonc1C(=O)NCCc1ccccc1 | 10.9%
85 | Cc1cc(OCC(=O)N2CCN(c3ncccn3)CC2)ccc1Cl | -2.98%
86 | CC(c1ccco1)N(C(=O)Nc1ccccc1)C1CCCCC1 (stereo unspecified) | 14.3% (active)
87 | CCCc1nc(SCC(=O)N2CCCC2)c2c(=O)n(C)c(=O)n(C)c2n1 | -1.08%
88 | Cc1cc2occ(CC(=O)NNC(=O)c3ccccc3F)c2cc1C | -1.94%
89 | O=C(Cc1ccc(Cl)c(Cl)c1)Nc1ccc(SC(F)F)cc1 | 32.1% (active)
90 | Cc1noc(C)c1-c1ccc2ncnc(NC(C)c3ccco3)c2c1 (stereo unspecified) | 14.8%
91 | CC1(c2ccc(Cl)cc2)NC(=O)N(CC(=O)c2ccc3c(c2)OCO3)C1=O (stereo unspecified) | 14.2%
92 | COc1cccc(/C=C2\Sc3ccc(C(=O)NCC4CCCO4)cc3N(C)C2=O)c1 (stereo unspecified) | 6.25%
93 | COC(=O)c1cccc(C(=O)N2CCC(CCC(=O)NCc3ccc(F)cc3)CC2)c1 | -0.695%
94 | Clc1ccc(C2=CSC3=Nc4cccc5cccc(c45)N23)cc1 | 11.3% (active)
95 | Cc1ccc(C(=O)CSc2nc3ccccc3c(=O)n2N)o1 | 34.6% (active)
96 | CCc1ccc2c(c1)C1(NN=C(c3ccccc3)S1)C(=O)N2 (stereo unspecified) | 69.8% (active)
97 | CCN(CC)c1ccc(C(=O)N/N=C/c2ccc(N3CCOCC3)cc2)cc1 | -3.32%
98 | COCn1c(COc2ccccc2)nc2ccccc21 | 36.4% (active)
99 | COc1ccccc1C(=O)NC(=S)NC12CC3CC(CC(C3)C1)C2 | 13.4%
100 | COc1ccc(CSc2nnnn2-c2ccc(O)cc2)cc1F | -3.78%
101 | CN1C(=O)/C(=C/C=C2\SCCN2C)OC1=S | 37.4% (active)
